The values that follow come from PubChem BioAssay (Tox21).

Records with an inconclusive call do not appear. Values without a mark were called inactive. Activity calls are given as the source filed them. Unless noted, the call rests on the fitted dose curve; in most records, active means well fitted curve in the direction sought with a large enough effect in the repeat runs; inconclusive means weak or mixed curves; inactive means no such curve, though single readings can be large; an effect the other way counts as inactive or inconclusive.

Test [1] can be described thus: qHTS assay to identify small molecule antagonists of the vitamin D receptor (VDR) signaling pathway - cell viability counter screen (AID 743225). Further: nearly all actives have a fitted effect of over 50% in size. Summed up:
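In this counter screen, VDR-bla HEK 293T cells receive test compound plus 3 nM final calcitriol for 16 h at 37C. Room-temperature steps of 2 h with the beta-lactamase substrate, then 30 min with CellTiter-Glo, precede the luminescence read.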

Test [2] in a line: qHTS assay to identify small molecule agonists of the NFkB signaling pathway (AID 1159509; active means well fitted curve in the direction sought with a large enough effect in the signal ratio in the repeat runs, not every such curve was filed as active; the % refers to the signal ratio; further: series mostly up to about 61 µM). Summed up:
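NFkB-bla ME-180 cells with a beta-lactamase reporter under an NF-kB response element were plated overnight, treated with compounds in DMSO for 5 hr at 37 C, then loaded with FRET substrate for 1.5 hr at room temperature.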

Test [3] in a line: qHTS assay to identify small molecule agonists of the NFkB signaling pathway - cell viability counter screen (AID 1159515; calls by dose curve; further: series mostly up to about 61 µM; nearly all actives have a fitted effect of over 55% in size). Summed up:
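Using the same wells as the NFkB reporter read, ME-180 NFkB-bla cells given compounds for 5 hr were assessed for viability via CellTiter-Glo, with luminescence taken after a 30 min room-temperature incubation.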

Test [4] can be described thus: qHTS assay to identify small molecule agonists of the endoplasmic reticulum stress response signaling pathway (AID 1159516; active means well fitted activation curve with a large enough effect in the signal ratio in the repeat runs, not every such curve was filed as active; the % refers to the signal ratio). Summed up:
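An ESRE-bla HeLa cell assay: compounds were pin-transferred from DMSO onto overnight-plated cells and left 5 hr at 37 C. Substrate was then loaded for 2 hr at room temperature before reading fluorescence at 460 nm and 530 nm.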

Test [5] is described as follows: qHTS assay to identify small molecule agonists of the endoplasmic reticulum stress response signaling pathway - cell viability counter screen (AID 1159517; calls by dose curve;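 further: HeLa cells carrying an ER stress response element beta-lactamase reporter; series mostly up to about 61 µM; nearly all actives have a fitted effect of over 50% in size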). Summed up: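 Luminescence readout: CellTiter-Glo, 30 min RT, same wells as the ESRE-bla reporter read. HeLa ESRE-bla, 1,500 cells/well, o/n 37 C; cpd 5 hr 37 C/5% CO2.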
The nature of test [6]: qHTS assay to identify small molecule antagonists of the retinoid-related orphan receptor gamma (ROR-gamma) signaling pathway - cell viability counter screen (AID 1159520). Further: nearly all actives have a fitted effect of over 50% in size. An outline of the steps: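 Tet-on ROR gamma CHO cells (1,000/well) were plated 4 hr, given compounds in DMSO for 2 hr at 37 C, then induced with 1 uM final doxycycline for 16 hr. Viability was read as ATP by CellTiter-Glo luminescence after 30 min.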

In test [7] the target is Nuclear receptor ROR-gamma (Homo sapiens) (UniProt P51449). Nature of the test: qHTS assay to identify small molecule antagonists of the retinoid-related orphan receptor gamma (ROR-gamma) signaling pathway (AID 1159521;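 further: CHO cells with doxycycline inducible ROR-gamma driving an RORE luciferase reporter; top concentration of the series differs between compounds; nearly all actives have a fitted effect of over 50% in size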). An outline of the steps:
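Screening format: cell-based luciferase reporter in CHO cells with doxycycline-inducible RORγ. Compound pre-exposure lasts 2 h, doxycycline is 1 uM final, induction runs 16 h at 37 C, and ONE-Glo luminescence is read.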

Test [8] is described as follows: qHTS assay to identify small molecule agonists of the AP-1 signaling pathway - cell viability counter screen (AID 1159525; calls by dose curve; further: nearly all actives have a fitted effect of over 55% in size). Summed up: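 ME-180 AP-1-bla, 2500 cells/well, Opti-MEM + 0.5% dialyzed FBS; overnight 37 °C; cpd 15-pt titration, 5 h 37 °C; CellTiter-Glo 30 min RT; luminescence read; normalised to TOAB and DMSO controls.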
Test [9] can be described thus: qHTS assay to identify small molecule agonists of the AP-1 signaling pathway (AID 1159526; calls by dose curve).
Test [10] addresses Retinoic acid receptor RXR-alpha (Homo sapiens) (UniProt P19793). Nature of the test: qHTS assay to identify small molecule agonists of the RXR signaling pathway (AID 1159527; calls by dose curve; further: nearly all actives have a fitted effect of over 35% in size). Summed up: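 Fluorescence ratio readout (460 vs 530 nm) from GeneBLAzer RXR-alpha HEK 293T cells after 16 hr compound treatment; cells seeded 5 hr beforehand in low-serum, charcoal-stripped medium.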
Test [11] can be described thus: qHTS assay to identify small molecule agonists of the RXR signaling pathway - cell viability counter screen (AID 1159529). An outline of the steps: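 Viability read-out for the RXR-alpha agonist qHTS: luminescent CellTiter-Glo signal after 30 min at RT. HEK 293T bla reporter cells, 2% charcoal-stripped FBS, 16 hr compound incubation; tetraoctyl ammonium bromide as cytotoxic control.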

Test [12] can be described thus: qHTS assay to identify small molecule antagonists of the retinoid acid receptor (RAR) signaling pathway - cell viability counter screen (AID 1159551). Further: nearly all actives have a fitted effect of over 35% in size. An outline of the steps:
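Retinol-stimulated (1 uM final) C3RL4 cells, compound 6 h, 37 C; readout CellTiter-Glo luminescence (ATP) after 30 min RT incubation.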

Test [13] in a line: qHTS assay to identify small molecule antagonists of the estrogen related receptor (ERR) signaling pathway from Tox21 library - cell viability counter screen (AID 1224834). Further: nearly all actives have a fitted effect of over 30% in size. An outline of the steps: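 After 17.5 h of compound exposure at 37 C, ERR cells are incubated with CellTiter-Fluor for 30 min and fluorescence intensity serves as the viability measure.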
Test [14] in a line: qHTS assay to identify small molecule antagonists of the retinoic acid receptor (RAR) signaling pathway (AID 1159552; further: nearly all actives have a fitted effect of over 50% in size). An outline of the steps:
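Using a RARE-driven luciferase construct in C3RL4 cells, retinol at 1 uM final provided the agonist stimulus while compounds were co-applied. After 6 hours at 37 C, luminescence was recorded to flag inhibitors of retinol signaling.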

The nature of test [15]: qHTS assay to identify small molecule agonists of the retinoic acid receptor (RAR) signaling pathway (AID 1159553). Further: potency means the concentration at half of the fitted maximal effect. An outline of the steps: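 Reporter readout comes from luciferase under RARE control in C3RL4 cells; compound exposure lasts 6 hr at 37 C in 5% CO2, and luminescence is recorded following a 30 min room-temperature incubation with reagent.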

Sequence of Retinoic acid receptor RXR-alpha (Homo sapiens) (P19793 whole entry, looked up): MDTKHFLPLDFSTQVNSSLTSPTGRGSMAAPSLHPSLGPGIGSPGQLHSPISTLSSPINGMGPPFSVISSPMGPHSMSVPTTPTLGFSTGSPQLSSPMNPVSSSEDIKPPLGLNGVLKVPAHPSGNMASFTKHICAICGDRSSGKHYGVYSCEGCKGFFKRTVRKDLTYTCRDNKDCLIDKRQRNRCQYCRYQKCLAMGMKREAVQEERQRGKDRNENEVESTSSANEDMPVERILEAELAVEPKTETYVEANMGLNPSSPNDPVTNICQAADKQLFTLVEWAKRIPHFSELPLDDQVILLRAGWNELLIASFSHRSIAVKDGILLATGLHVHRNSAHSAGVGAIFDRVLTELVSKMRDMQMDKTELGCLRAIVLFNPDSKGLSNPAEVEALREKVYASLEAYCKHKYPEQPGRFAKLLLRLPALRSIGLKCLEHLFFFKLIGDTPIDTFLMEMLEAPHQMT

For the compound `CCc1cc2c(s1)-n1c(C)nnc1CN=C2c1ccccc1Cl`, the call in test [1], in test [2], in [3], in [4] and in [9] was inactive. Further, the Potency result in test [5], in [6], in test [7], in test [8], in test [10] and in test [11] was “inactive” in each case. Also, the Potency entry in test [12] and in test [13] was “inactive” in each case.
As to `CCCCOC(=O)c1ccccc1N`, the outcome in test [2], in [3], in test [4] and in test [9] was inactive. The Potency result in test [5], in test [6], in test [7], in [8], in test [10] and in test [12] was “inactive” each time. Also, the Potency entry in [14] and in test [13] was “inactive” in each case.
Turning to `CCCSC(=O)N(CCC)CCC`, the compound was classed as inactive in test [1], in test [2], in [3], in test [4] and in [9]. Also, the Potency entry in test [5], in test [6], in test [7], in [8], in test [10] and in test [11] was “inactive” each time. The Potency entry in test [12] and in test [13] was “inactive” each time.
For the compound `CC(=O)C(Cl)Cl`, the result in test [1], in test [2], in [3], in [4] and in test [9] was inactive. Besides, the Potency entry in test [5], in test [6], in test [7], in [8], in test [10] and in test [11] was “inactive” each time. For the same compound, the Potency result in [12] and in test [13] was “inactive” throughout.
Regarding `CCCCC(=O)Cl`, the compound was classed as inactive in [1], in test [2], in test [3], in test [4] and in [9]. Further, the Potency entry in [5], in test [6], in test [7], in [8], in test [10] and in test [11] was “inactive” in each case. The Potency entry in test [12] and in test [13] was “inactive” throughout.
As for `CC(COc1ccc(Oc2ccccc2)cc1)Oc1ccccn1` (stereo unspecified), the call in test [2], in test [3], in [4] and in test [9] was inactive. Besides, the Potency result in [5], in test [6], in test [7], in [8], in test [11] and in test [12] was “inactive” throughout. Also, the Potency entry in test [14] and in test [13] was “inactive” each time. Besides, the Potency in test [15] is 13.7 µM (active).
Turning to `CC1(C)C(=O)NC(=O)NC1=O`, the result in test [1], in test [2], in test [3], in [4] and in test [9] was inactive. Also, the Potency entry in [5], in [6], in test [7], in [8], in test [11] and in [12] was “inactive” throughout. Also, the Potency result in [13] was “inactive”.
Turning to `O=C(Cc1ccccc1)OCc1ccccc1`, the call in test [1], in [2], in test [3], in [4] and in test [9] was inactive. Also, the Potency entry in test [5], in [6], in [7], in [8], in [11] and in [12] was “inactive” each time. Moreover, the Potency result in [14] and in test [13] was “inactive” in each case. In addition, the Potency in [15] is 61.6 µM (active).
As to `N#CCBr`, the compound was classed as inactive in [1], in test [2], in test [3], in test [4] and in test [9]. The Potency entry in test [5], in test [6], in test [7], in test [8], in test [11] and in test [12] was “inactive” each time. In test [13], the Potency entry was “inactive”.
In the case of `CCC/C(=N\OCC)C1=C(O)CC(CC(C)SCC)CC1=O` (stereo unspecified), the compound was classed as inactive in [1], in test [2], in [3], in test [4] and in test [9]. In addition, the Potency entry in [5], in test [6], in [7], in test [8], in [11] and in [12] was “inactive” in each case. Also, the Potency entry in test [14] and in test [13] was “inactive” throughout.
As to `CCOC(=O)NC(=S)Nc1ccccc1NC(=S)NC(=O)OCC`, the call in [1], in [2], in [3], in [4] and in test [9] was inactive. Moreover, the Potency result in [5], in test [6], in test [7], in test [8], in [11] and in [12] was “inactive” in each case. Moreover, the Potency result in [14] and in test [13] was “inactive” throughout.
